The text below walks through data of PubChem BioAssay AID2293 (National Center for Advancing Translational Sciences (NCATS), 2010).

SMILES strings stand for the structures. Activity calls are given as the source filed them. How the calls were made is not given here.

The first assay addresses Lysosomal alpha-glucosidase (Homo sapiens) (UniProt P10253). Description: Direct Measure of the Activation of Acid alpha-Glucosidase Catalytic Rate. As to conditions: purified enzyme, 4MU-alpha-Glc conversion, LC-MS; at 37.5 µM; stronger effect = higher value. From the text: NIH Chemical Genomics Center [NCGC] NIH Molecular Libraries Probe Production centers Network [MLPCN] MLPCN Grant: 1R03MH084841-01 Assay Submitter (PI): Wei Zheng NCGC Assay Overview: Alpha-glucosidase is responsible for hydrolysis of terminal, non-reducing 1,4-linked alpha-D-glucose residues with release of alpha-D-glucose. It is a lysosomal hydrolase that is required for the degradation of a small percentage (1-3%) of cellular glycogen in human. Deficiency of this enzyme results in glycogen-storage disease type II (GSDII), also referred to as Pompe disease, an autosomal recessive disorder. Structurally normal glycogen is accumulated in lysosomes and cytoplasm in affected patients, primarily in muscle tissues. Excessive glycogen storage within lysosomes may interrupt normal functioning of other organelles and leads to cellular injury. In turn, this leads to enlargement and dysfunction of the entire organ involved (eg, cardiomyopathy and muscle weakness). It has reported that the improper folding and trafficking of alpha-glucosidase resulting from the genetic mutations may account for a significant number of Pompe patients. […]
The catalysis rate of the 4MU-alpha-Gluc substrate by acid alpha-glucosidase was measured using LC-MS. […] (5) Add 50 ul stop solution (1M NaOH and 1M Glycine mixture, pH 10) (6) Run LC-MS and integrate peaks to quantitate amount of product
With `CCCN1CNc2c(c(=O)[nH]c(=S)n2CCc2ccc(OC)c(OC)c2)C1`, the substrate conversion is 28% (active).

The assay is the same for the next values; noted with them: purified enzyme, 4MU-alpha-Glc conversion, LC-MS; conversion; at 5 µM; stronger effect = higher value.
As to `CCCN1CNc2c(c(=O)[nH]c(=S)n2CCc2ccc(OC)c(OC)c2)C1`, the substrate conversion was 20%.
